Results on 40 compounds are retold here after PubChem BioAssay (Tox21).

Inconclusive results are not listed. A call without a number means that no potency is given here. Unmarked numbers belong to inactive results. Calls of active or inactive are those of the source. Unless noted, the call rests on the fitted dose curve; in most records, active means well fitted cell-killing curve with a large enough effect in the repeat runs; inconclusive means weak or mixed curves, or effect the other way; inactive means no such curve, though single readings can be large or run the other way.

Chain of Peroxisome proliferator-activated receptor gamma (Homo sapiens) (P37231 whole entry, looked up): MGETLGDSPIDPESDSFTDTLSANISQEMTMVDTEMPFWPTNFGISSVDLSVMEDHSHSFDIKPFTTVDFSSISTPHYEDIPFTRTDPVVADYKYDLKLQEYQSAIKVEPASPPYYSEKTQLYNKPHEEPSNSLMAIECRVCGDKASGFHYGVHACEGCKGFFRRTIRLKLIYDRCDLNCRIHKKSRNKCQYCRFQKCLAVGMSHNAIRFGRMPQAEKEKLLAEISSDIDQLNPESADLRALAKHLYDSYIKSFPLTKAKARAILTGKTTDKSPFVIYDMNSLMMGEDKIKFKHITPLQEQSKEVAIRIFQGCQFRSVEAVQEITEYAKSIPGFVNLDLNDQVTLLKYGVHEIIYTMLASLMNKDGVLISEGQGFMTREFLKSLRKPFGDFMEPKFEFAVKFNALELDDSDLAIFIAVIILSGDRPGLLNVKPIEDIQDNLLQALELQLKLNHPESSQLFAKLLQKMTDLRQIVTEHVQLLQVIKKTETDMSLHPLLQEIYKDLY

For one assay, the target named is Peroxisome proliferator-activated receptor gamma (Homo sapiens) (UniProt P37231). Description: qHTS assay to identify small molecule agonists of the peroxisome proliferator-activated receptor gamma (PPARg) signaling pathway (AID 743094; active means well fitted activation curve with a large enough effect in the signal ratio in the repeat runs, not every such curve was filed as active; the % refers to the signal ratio). The settings on record: HEK293H PPARg-UAS-bla, beta-lactamase FRET ratio, 17 h; series mostly up to 57 µM. Put shortly:
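GeneBLAzer PPARg UAS-bla HEK293H cells were plated, rested 5 h, then exposed to compounds for 17 h at 37C. Beta-lactamase activity was read by LiveBLAzer B/G FRET substrate fluorescence after 1 h at room temperature.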
(qHTS replaces the single test concentration by a dilution series.)
For `CCCCCC=CCC=CCCCCCCCC(=O)OCC`, the Potency entry is “inactive”.
Consider `O=C(Nc1ccc([N+](=O)[O-])cc1)Nc1ccc([N+](=O)[O-])cc1`, for which the Potency entry was “inactive”.
Turning to `C/C=C/C=C/CCCCCCCO`, the Potency result was “inactive”.
Regarding `C=CC(C)=CCC=C(C)C`, the Potency result is “inactive”.
For `CCOC(=O)/C=C/C(=O)O`, the Potency entry was “inactive”.
Take `CNC(=O)N(c1ccccc1)c1ccccc1`: the Potency result was “inactive”.
In the case of `CC(Cl)C(Cl)Cl` (stereo not given), the Potency result is “inactive”.
Regarding `CC(C)c1nnc2ccc(-c3ocnc3-c3cc(F)ccc3F)cn12`, the Potency result is “inactive”.
On the same count and under the same terms, to `CCOC(=O)[C@@H](C)Oc1ccc(Oc2nc3ccc(Cl)cc3o2)cc1` belongs “inactive”.
As to `CCCCCCCCCCCCCCC[C@H](O)[C@@H](N)CO`, the Potency result is “inactive”.
`CC(=O)Oc1ccc2c(c1)CC[C@@H]1[C@@H]2CC[C@]2(C)[C@@H](O)CC[C@@H]12`: the Potency result is “inactive”.
Take `C=CCOC(=O)/C=C\C(=O)OCC=C`: the Potency result was “inactive”.
For `CC1CC(O)CC(C)(C)C1` (stereo not given), the Potency result is “inactive”.
The same measure, in the same setting: with `COc1ccc(C(=O)c2cccc(O)c2)c(OC)c1` the entry was “inactive”; with `CO[Si](C)(OC)OC`, “inactive”.
Turning to `Cc1nc2ccccc2s1`, the Potency result was “inactive”.
Take `CN(C)C(=O)Nc1ccc(Oc2ccc(Cl)cc2)cc1`: the Potency entry was “inactive”.
Turning to `C[Si](NC1CCCCC1)(NC1CCCCC1)NC1CCCCC1`, the Potency entry was “inactive”.
As for `CCCCCCCC/C=C\CCCCCCCC(=O)OC(CO)CO`, the Potency result is “inactive”.
Take `Cc1oncc1C(=O)Nc1ccc(C(F)(F)F)cc1`: the Potency result was “inactive”.
On to `CSc1ccc(Oc2ccc(S(N)(=O)=O)cc2CN(C)C)cc1C`, for which the Potency result was “inactive”.
Still for that read-out and setting: with `Cc1nc2ccccn2c(=O)c1CCN1CCC(C(=O)c2ccc(F)cc2)CC1` the entry was “inactive”.
Regarding `CN1CCN(c2c(F)cc3c(=O)c(C(=O)O)cn4c3c2OCN4C)CC1`, the Potency result was “inactive”.
For the compound `[O]=[Bi]`, the activation is -4.02% [at 7.08 µM].
`CCC(C(=O)OCCOCCN(CC)CC)c1ccccc1` (stereo not given): the Potency entry is “inactive”.
Turning to `CC(N)CN` (stereo not given), the Potency entry was “inactive”.
In the case of `CCOC(=O)c1ccccc1C`, the Potency result was “inactive”.
As for `Nc1nccs1`, the Potency result is “inactive”.
As to `CC[C@@H]([C@H](C)O)n1ncn(-c2ccc(N3CCN(c4ccc(OC[C@@H]5CO[C@@](Cn6cncn6)(c6ccc(F)cc6F)C5)cc4)CC3)cc2)c1=O`, the Potency result was “inactive”.
Take `CC(C)CCCC(=O)O`: the Potency entry is “inactive”.
As to `CN(C(=O)C(Cl)Cl)c1ccc(OC(=O)c2ccco2)cc1`, the Potency entry was “inactive”.
With `CN1C(=O)CC(C)(c2ccccc2)C1=O` (stereo not given), the Potency entry was “inactive”.
Regarding `N#C[C@@H]1C[C@@H]2C[C@@H]2N1C(=O)[C@@H](N)C12CC3CC(CC(O)(C3)C1)C2`, the Potency result was “inactive”.
`Cc1occc1C(=O)Nc1ccc(C(=O)N2CCC(F)(F)/C(=C\C(=O)N3CCC(N4CCCCC4)CC3)c3ccccc32)cc1`: the Potency result was “inactive”.
Consider `CCc1nn(CCCN2CCN(c3cccc(Cl)c3)CC2)c(=O)n1CCOc1ccccc1`, for which the Potency result is “inactive”.
For `OCC1CC=CCC1` (stereo not given), the Potency entry is “inactive”.
In the case of `O=C(c1ccc(O)cc1)c1ccc(Cl)cc1`, the Potency entry is “inactive”.
For `CO/N=C1\CN(c2nc3c(cc2F)c(=O)c(C(=O)O)cn3C2CC2)CC1CN` (stereo not given), the Potency entry was “inactive”.
Consider `CCCCC(CC)C(=O)OCCOCCOCCOCCOC(=O)C(CC)CCCC` (stereo not given), for which the Potency result was “inactive”.
On the same count and under the same terms, to `CC(=O)OCC(=O)[C@H]1CC[C@H]2[C@@H]3CCC4=CC(=O)CC[C@]4(C)[C@H]3CC[C@]12C` belongs “inactive”.

Test system in another assay: not listed separately
Description: qHTS assay to identify small molecule antagonists of the peroxisome proliferator-activated receptor gamma (PPARg) signaling pathway - cell viability counter screen (AID 743194). Further: nearly all actives have a fitted effect of over 55% in size. Further: potency means the concentration at half of the fitted maximal effect. The settings on record: PPARg-bla HEK293H viability, CellTiter-Glo luminescence, 17 h, co-treated with 50 nM rosiglitazone; series mostly up to 62.6 µM. The essentials:
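PPARg-UAS-bla HEK293H cells were plated, rested 5 h at 37 C, then treated with compounds plus rosiglitazone (50 nM final) for 17 h at 37 C; viability was then read by CellTiter-Glo luminescence after 30 min at room temperature.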
As for `CCCCCC=CCC=CCCCCCCCC(=O)OCC`, the Potency entry is “inactive”.
`O=C(Nc1ccc([N+](=O)[O-])cc1)Nc1ccc([N+](=O)[O-])cc1`: the Potency was 1.33 µM (active).
Take `C/C=C/C=C/CCCCCCCO`: the Potency result is “inactive”.
`C=CC(C)=CCC=C(C)C`: the Potency entry was “inactive”.
On the same count and under the same terms, to `CCOC(=O)/C=C/C(=O)O` belongs “inactive”; to `CNC(=O)N(c1ccccc1)c1ccccc1`, “inactive”.
Regarding `CC(Cl)C(Cl)Cl` (stereo not given), the Potency entry was “inactive”.
As to `CC(C)c1nnc2ccc(-c3ocnc3-c3cc(F)ccc3F)cn12`, the Potency result is “inactive”.
Regarding `CCOC(=O)[C@@H](C)Oc1ccc(Oc2nc3ccc(Cl)cc3o2)cc1`, the Potency entry was “inactive”.
`CCCCCCCCCCCCCCC[C@H](O)[C@@H](N)CO`: the Potency entry was “inactive”.
As for `CC(=O)Oc1ccc2c(c1)CC[C@@H]1[C@@H]2CC[C@]2(C)[C@@H](O)CC[C@@H]12`, the Potency entry was “inactive”.
Take `C=CCOC(=O)/C=C\C(=O)OCC=C`: the Potency entry was “inactive”.
Turning to `CC1CC(O)CC(C)(C)C1` (stereo not given), the Potency result is “inactive”.
Regarding `COc1ccc(C(=O)c2cccc(O)c2)c(OC)c1`, the Potency entry was “inactive”.
`CO[Si](C)(OC)OC`: the Potency entry was “inactive”.
In the case of `Cc1nc2ccccc2s1`, the Potency entry is “inactive”.
Same read-out and setting: to `CN(C)C(=O)Nc1ccc(Oc2ccc(Cl)cc2)cc1` belongs “inactive”.
As to `C[Si](NC1CCCCC1)(NC1CCCCC1)NC1CCCCC1`, the Potency result was “inactive”.
With `CCCCCCCC/C=C\CCCCCCCC(=O)OC(CO)CO`, the Potency result was “inactive”.
Take `Cc1oncc1C(=O)Nc1ccc(C(F)(F)F)cc1`: the Potency result was “inactive”.
Take `CSc1ccc(Oc2ccc(S(N)(=O)=O)cc2CN(C)C)cc1C`: the Potency entry was “inactive”.
On to `Cc1nc2ccccn2c(=O)c1CCN1CCC(C(=O)c2ccc(F)cc2)CC1`, for which the Potency entry was “inactive”.
Same read-out and setting: with `CN1CCN(c2c(F)cc3c(=O)c(C(=O)O)cn4c3c2OCN4C)CC1` the entry was “inactive”.
With `[O]=[Bi]`, the activity change, negative = cytotoxicity was -1.71% [at 5.95 µM].
As to `CCC(C(=O)OCCOCCN(CC)CC)c1ccccc1` (stereo not given), the Potency result is “inactive”.
The same measure, in the same setting: with `CC(N)CN` (stereo not given) the entry was “inactive”; with `CCOC(=O)c1ccccc1C`, “inactive”; with `Nc1nccs1`, “inactive”.
In the case of `CC[C@@H]([C@H](C)O)n1ncn(-c2ccc(N3CCN(c4ccc(OC[C@@H]5CO[C@@](Cn6cncn6)(c6ccc(F)cc6F)C5)cc4)CC3)cc2)c1=O`, the Potency was 29.8 µM (active).
In the case of `CC(C)CCCC(=O)O`, the Potency entry was “inactive”.
`CN(C(=O)C(Cl)Cl)c1ccc(OC(=O)c2ccco2)cc1`: the Potency entry is “inactive”.
Same read-out and setting: with `CN1C(=O)CC(C)(c2ccccc2)C1=O` (stereo not given) the entry was “inactive”; with `N#C[C@@H]1C[C@@H]2C[C@@H]2N1C(=O)[C@@H](N)C12CC3CC(CC(O)(C3)C1)C2`, “inactive”.
Still for that read-out and setting: with `Cc1occc1C(=O)Nc1ccc(C(=O)N2CCC(F)(F)/C(=C\C(=O)N3CCC(N4CCCCC4)CC3)c3ccccc32)cc1` the entry was “inactive”; with `CCc1nn(CCCN2CCN(c3cccc(Cl)c3)CC2)c(=O)n1CCOc1ccccc1`, “inactive”; with `OCC1CC=CCC1` (stereo not given), “inactive”.
`O=C(c1ccc(O)cc1)c1ccc(Cl)cc1`: the Potency entry is “inactive”.
Still for that read-out and setting: to `CO/N=C1\CN(c2nc3c(cc2F)c(=O)c(C(=O)O)cn3C2CC2)CC1CN` (stereo not given) belongs “inactive”; to `CCCCC(CC)C(=O)OCCOCCOCCOCCOC(=O)C(CC)CCCC` (stereo not given), “inactive”.
As to `CC(=O)OCC(=O)[C@H]1CC[C@H]2[C@@H]3CCC4=CC(=O)CC[C@]4(C)[C@H]3CC[C@]12C`, the Potency entry was “inactive”.
